Test [1] has as its target T1, Tyrosine-protein kinase Mer (Homo sapiens) (UniProt Q12866).
T1 sequence (whole entry): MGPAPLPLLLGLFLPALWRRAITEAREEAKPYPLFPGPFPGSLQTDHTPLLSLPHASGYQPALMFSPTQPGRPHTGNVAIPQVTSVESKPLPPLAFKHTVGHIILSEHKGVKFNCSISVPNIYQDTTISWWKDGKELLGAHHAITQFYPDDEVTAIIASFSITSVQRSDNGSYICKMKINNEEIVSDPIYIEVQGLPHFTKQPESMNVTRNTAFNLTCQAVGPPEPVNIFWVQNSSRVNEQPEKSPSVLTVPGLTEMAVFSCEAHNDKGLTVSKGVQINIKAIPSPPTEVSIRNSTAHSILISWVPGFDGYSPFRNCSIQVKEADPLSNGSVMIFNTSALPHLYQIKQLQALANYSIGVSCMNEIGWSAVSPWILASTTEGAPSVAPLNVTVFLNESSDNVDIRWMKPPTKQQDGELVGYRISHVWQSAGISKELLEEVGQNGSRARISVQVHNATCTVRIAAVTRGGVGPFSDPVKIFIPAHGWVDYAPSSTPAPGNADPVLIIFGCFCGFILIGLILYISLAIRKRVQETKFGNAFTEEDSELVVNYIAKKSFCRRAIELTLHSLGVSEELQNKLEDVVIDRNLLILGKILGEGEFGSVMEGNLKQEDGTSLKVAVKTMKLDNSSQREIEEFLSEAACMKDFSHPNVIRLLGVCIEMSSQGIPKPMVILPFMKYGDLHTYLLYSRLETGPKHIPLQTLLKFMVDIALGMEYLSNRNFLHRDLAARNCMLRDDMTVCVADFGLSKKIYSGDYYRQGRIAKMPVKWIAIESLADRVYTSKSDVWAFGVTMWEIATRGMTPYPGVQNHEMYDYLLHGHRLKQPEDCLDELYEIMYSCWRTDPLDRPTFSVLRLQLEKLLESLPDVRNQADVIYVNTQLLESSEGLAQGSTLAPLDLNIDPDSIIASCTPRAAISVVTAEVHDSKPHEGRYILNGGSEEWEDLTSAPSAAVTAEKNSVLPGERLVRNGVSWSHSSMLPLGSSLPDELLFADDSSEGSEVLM
Conditions: at 1 µM.

For test [2], the target named is T1, Tyrosine-protein kinase Mer (Homo sapiens). The following applies: at 10 µM.
The target of test [3] is Hepatocyte growth factor receptor (Homo sapiens) (UniProt P08581). Conditions: at 1 µM.
Hepatocyte growth factor receptor (Homo sapiens), sequence (P08581 whole entry): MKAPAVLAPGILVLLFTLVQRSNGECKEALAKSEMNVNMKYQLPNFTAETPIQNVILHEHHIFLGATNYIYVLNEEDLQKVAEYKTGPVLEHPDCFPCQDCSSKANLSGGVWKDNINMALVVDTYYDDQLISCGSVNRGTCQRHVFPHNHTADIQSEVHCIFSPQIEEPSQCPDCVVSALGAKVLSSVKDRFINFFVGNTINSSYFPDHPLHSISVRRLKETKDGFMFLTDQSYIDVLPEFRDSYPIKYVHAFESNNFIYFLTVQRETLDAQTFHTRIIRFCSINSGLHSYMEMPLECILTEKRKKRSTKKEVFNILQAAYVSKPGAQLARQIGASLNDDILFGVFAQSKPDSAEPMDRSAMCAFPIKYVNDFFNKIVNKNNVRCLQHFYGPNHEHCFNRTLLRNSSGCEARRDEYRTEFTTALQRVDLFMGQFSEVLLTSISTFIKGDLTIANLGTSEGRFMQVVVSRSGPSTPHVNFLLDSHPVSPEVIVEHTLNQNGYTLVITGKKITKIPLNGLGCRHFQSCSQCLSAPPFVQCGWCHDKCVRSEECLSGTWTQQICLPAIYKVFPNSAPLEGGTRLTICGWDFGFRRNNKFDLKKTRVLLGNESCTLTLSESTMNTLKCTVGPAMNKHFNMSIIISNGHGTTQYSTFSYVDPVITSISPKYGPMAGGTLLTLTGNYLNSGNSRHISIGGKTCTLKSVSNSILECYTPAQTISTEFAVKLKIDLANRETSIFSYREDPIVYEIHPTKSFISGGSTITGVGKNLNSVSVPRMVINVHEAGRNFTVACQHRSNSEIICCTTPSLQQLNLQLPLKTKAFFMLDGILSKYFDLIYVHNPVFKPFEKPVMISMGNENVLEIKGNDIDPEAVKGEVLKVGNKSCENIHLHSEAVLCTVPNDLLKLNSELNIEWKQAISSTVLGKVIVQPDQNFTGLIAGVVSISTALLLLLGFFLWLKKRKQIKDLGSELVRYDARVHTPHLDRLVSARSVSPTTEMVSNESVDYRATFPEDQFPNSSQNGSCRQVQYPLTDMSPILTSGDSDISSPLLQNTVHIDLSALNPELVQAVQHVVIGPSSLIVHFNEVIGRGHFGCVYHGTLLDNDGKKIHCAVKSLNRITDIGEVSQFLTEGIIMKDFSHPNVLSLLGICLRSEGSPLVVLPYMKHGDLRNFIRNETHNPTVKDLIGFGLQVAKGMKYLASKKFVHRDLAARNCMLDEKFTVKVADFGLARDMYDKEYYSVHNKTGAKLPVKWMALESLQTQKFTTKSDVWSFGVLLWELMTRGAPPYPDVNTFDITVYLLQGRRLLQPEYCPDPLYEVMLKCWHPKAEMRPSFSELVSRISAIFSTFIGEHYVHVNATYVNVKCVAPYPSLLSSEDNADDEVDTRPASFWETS
Test [4] shares this target. Conditions: at 10 µM.
Test [5] has as its target MAP kinase-interacting serine/threonine-protein kinase 2 (Homo sapiens) (UniProt Q9HBH9). The following applies: at 1 µM.
The target is the same in test [6]. The following applies: at 10 µM.
Test [7] has as its target T2, Muscle, skeletal receptor tyrosine-protein kinase (Homo sapiens) (UniProt O15146).
T2 sequence (whole entry): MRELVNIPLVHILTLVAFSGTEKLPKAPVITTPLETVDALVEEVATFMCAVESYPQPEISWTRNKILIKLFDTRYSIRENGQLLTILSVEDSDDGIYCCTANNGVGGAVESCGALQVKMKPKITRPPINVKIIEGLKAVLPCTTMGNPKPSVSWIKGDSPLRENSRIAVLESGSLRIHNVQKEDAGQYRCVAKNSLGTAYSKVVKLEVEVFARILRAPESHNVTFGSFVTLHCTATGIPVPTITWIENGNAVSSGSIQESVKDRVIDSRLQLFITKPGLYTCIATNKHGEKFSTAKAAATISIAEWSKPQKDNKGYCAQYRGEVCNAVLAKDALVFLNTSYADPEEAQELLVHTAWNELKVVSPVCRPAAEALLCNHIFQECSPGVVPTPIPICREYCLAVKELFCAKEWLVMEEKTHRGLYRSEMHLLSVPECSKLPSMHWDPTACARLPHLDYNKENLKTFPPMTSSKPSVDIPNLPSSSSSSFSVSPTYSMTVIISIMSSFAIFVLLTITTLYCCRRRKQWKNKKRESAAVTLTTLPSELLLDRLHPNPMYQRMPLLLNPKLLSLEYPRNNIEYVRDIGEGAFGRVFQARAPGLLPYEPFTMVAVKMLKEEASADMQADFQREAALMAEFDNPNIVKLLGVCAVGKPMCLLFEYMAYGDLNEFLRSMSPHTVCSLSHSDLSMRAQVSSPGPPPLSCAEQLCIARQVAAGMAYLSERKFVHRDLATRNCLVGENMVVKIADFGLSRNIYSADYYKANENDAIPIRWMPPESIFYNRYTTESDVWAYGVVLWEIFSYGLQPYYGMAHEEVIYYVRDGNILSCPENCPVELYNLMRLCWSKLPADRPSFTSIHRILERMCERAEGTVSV
Conditions: at 1 µM.

The target of test [8] is T2, Muscle, skeletal receptor tyrosine-protein kinase (Homo sapiens). Conditions: at 10 µM.
For test [9], the target named is T3, Serine/threonine-protein kinase Nek11 (Homo sapiens) (UniProt Q8NG66).
T3 sequence (whole entry): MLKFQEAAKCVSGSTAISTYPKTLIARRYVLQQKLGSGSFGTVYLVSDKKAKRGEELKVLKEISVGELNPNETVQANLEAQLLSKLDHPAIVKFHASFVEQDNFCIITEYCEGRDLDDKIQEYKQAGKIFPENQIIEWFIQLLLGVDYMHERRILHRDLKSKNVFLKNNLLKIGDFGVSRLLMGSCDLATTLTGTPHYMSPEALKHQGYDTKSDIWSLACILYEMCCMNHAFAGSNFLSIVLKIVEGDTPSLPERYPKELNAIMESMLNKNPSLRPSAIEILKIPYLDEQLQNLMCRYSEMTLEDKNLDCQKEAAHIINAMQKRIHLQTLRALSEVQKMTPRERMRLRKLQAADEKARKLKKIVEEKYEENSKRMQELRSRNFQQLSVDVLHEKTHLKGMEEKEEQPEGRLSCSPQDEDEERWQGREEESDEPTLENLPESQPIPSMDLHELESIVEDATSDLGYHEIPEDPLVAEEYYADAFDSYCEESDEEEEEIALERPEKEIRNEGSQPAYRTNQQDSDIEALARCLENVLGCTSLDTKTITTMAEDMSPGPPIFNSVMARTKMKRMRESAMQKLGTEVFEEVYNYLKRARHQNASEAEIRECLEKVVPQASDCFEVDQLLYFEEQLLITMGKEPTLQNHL
Conditions: at 1 µM.

For test [10], the target named is T3, Serine/threonine-protein kinase Nek11 (Homo sapiens). The following applies: at 10 µM.
Test [11] addresses T4, Serine/threonine-protein kinase Nek2 (Homo sapiens) (UniProt P51955).
T4 sequence (whole entry): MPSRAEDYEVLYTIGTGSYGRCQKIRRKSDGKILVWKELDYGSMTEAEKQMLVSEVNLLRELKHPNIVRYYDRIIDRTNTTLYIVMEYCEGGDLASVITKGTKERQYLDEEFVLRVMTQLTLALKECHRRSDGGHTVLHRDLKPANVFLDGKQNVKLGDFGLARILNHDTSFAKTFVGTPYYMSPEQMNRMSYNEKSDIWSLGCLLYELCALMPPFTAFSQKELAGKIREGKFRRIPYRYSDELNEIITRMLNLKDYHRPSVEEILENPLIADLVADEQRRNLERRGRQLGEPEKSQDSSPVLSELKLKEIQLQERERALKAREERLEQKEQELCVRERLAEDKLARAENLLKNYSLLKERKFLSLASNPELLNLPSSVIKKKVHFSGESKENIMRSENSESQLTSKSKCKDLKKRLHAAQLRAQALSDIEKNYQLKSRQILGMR
The following applies: at 1 µM.

Test [12] concerns the target T4, Serine/threonine-protein kinase Nek2 (Homo sapiens). Conditions: at 10 µM.
Test [13] deals with T5, Serine/threonine-protein kinase Nek3 (Homo sapiens) (UniProt P51956).
T5 sequence (whole entry): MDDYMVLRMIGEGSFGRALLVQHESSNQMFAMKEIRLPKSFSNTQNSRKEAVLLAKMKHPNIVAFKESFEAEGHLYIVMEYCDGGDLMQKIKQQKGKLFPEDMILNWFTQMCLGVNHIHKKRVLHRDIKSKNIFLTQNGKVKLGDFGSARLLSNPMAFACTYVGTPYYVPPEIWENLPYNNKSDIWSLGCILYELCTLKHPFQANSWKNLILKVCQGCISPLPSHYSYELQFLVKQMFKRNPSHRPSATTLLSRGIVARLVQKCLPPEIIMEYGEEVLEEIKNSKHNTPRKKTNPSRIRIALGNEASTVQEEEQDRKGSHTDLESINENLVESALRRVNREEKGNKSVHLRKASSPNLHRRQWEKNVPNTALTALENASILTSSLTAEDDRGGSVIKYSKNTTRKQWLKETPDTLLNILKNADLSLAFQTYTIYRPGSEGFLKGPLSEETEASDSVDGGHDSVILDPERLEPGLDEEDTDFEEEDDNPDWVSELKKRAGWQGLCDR
The following applies: at 1 µM.

Test [14] concerns the target T5, Serine/threonine-protein kinase Nek3 (Homo sapiens). The following applies: at 10 µM.
For test [15], the target named is Serine/threonine-protein kinase tousled-like 2 (Homo sapiens) (UniProt Q86UE8). The following applies: at 1 µM.
Serine/threonine-protein kinase tousled-like 2 (Homo sapiens), sequence (Q86UE8 whole entry, looked up): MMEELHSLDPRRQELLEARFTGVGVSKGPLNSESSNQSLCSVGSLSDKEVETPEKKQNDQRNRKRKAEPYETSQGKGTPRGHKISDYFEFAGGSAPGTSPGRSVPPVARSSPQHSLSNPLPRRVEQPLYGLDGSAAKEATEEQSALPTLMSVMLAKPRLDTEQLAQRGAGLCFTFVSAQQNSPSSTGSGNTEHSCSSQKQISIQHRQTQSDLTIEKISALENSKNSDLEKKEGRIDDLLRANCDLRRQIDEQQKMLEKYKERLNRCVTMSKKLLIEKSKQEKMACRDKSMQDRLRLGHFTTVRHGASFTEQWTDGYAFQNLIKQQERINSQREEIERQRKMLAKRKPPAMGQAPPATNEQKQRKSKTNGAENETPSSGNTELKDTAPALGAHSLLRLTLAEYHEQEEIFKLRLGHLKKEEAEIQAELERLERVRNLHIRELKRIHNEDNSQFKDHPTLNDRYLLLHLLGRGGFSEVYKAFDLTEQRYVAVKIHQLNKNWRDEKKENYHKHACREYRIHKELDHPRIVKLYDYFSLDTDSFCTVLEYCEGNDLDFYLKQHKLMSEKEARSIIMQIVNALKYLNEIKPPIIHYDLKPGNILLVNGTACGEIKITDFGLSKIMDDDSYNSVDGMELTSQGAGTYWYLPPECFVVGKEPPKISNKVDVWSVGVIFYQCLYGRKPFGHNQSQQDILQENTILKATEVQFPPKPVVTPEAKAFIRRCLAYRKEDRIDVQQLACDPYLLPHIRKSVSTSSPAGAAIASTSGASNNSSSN
The target is the same in test [16]. Conditions: at 10 µM.
Test [17] addresses T6, Testis-specific serine/threonine-protein kinase 1 (Homo sapiens) (UniProt Q9BXA7).
T6 sequence (whole entry): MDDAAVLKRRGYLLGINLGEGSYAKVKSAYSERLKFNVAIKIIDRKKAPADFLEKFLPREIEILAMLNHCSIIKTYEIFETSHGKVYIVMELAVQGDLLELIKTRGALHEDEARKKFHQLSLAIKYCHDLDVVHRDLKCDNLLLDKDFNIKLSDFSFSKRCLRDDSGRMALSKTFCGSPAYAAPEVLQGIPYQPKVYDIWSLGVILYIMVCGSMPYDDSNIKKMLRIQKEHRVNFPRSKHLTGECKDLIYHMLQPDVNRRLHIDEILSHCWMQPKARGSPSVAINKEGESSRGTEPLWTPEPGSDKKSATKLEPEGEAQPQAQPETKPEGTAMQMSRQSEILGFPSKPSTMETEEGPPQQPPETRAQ
Conditions: at 1 µM.

Test [18] addresses T6, Testis-specific serine/threonine-protein kinase 1 (Homo sapiens). Conditions: at 10 µM.
Test [19] has as its target T7, Testis-specific serine/threonine-protein kinase 2 (Homo sapiens) (UniProt Q96PF2).
T7 sequence (whole entry): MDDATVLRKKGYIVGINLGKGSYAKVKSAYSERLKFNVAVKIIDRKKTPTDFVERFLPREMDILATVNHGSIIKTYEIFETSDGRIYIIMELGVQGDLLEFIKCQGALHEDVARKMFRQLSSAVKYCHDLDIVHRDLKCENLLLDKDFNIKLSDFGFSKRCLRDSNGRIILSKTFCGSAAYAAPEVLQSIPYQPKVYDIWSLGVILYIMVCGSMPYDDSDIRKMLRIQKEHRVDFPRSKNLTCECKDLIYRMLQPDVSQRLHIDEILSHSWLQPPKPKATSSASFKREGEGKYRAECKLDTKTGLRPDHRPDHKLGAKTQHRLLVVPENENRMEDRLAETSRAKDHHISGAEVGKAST
The following applies: at 1 µM.

The target in test [20] is T7, Testis-specific serine/threonine-protein kinase 2 (Homo sapiens). Conditions: at 10 µM.

MAP kinase-interacting serine/threonine-protein kinase 2 (Homo sapiens), sequence (Q9HBH9 whole entry, looked up): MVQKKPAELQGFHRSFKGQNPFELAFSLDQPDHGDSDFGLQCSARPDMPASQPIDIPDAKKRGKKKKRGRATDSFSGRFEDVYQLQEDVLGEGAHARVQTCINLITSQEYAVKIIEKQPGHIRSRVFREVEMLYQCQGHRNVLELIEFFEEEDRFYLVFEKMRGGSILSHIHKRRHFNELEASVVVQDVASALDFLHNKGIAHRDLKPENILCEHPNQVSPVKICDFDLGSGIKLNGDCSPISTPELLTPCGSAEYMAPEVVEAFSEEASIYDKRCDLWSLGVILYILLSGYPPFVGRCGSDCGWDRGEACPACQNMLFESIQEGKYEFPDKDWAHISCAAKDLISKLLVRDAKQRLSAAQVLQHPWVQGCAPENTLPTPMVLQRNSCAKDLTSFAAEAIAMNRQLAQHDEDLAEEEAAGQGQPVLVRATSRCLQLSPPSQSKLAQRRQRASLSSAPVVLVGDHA

In general, residual activity refers to the signal under treatment as a percentage of the control signal. As to `COc1cc(OC)c(/C=C2\C(=O)Nc3ccccc32)c(OC)c1`, the residual activity was determined as 95% in test [1]; 93% in [2]; 103% in [3]; 94% in [4]; 99% in test [5]; 96% in test [6]. The residual activity was determined as 88% in [7]; 78% in test [8]; 43% in test [9]; 61% in test [10]; 90% in [11]; 91% in [12]. In addition, the residual activity in test [13] was 80%; in [14] it was 96%; in [15] it was 91%; in [16], 85%; in test [17] it was 92%; in [18], 91%. Moreover, the results for the residual activity in test [19] and in [20] were 102% and 99%, respectively.
Take `COc1ccc2c(c1)c(C1=C(c3c[nH]c4ccccc34)C(=O)NC1=O)cn2CCCN(C)C`: in test [19], the residual activity turned out to be 81%.
With `CC(C)(C)c1cc(C=C(C#N)C#N)cc(Br)c1O`, the residual activity is 116% in [1]; 121% in test [7]; 72% in test [8]; 109% in test [10]; 101% in [12]; 115% in test [13]. Besides, the residual activity in [14] was 109%; in test [15], 112%; in [16], 98%; in test [17] it was 105%; in [18], 101%; in test [19], 113%.
As for `CN[C@@H]1C[C@H]2O[C@@](C)([C@@H]1OC)n1c3ccccc3c3c4c(c5c6ccccc6n2c5c31)C(=O)NC4`, the residual activity in test [13] was found to be 105%; in test [14] it was 67%; in test [15] it was 1%; in [16], 1%.
On to `O=C1Nc2cc(Br)ccc2/C1=C1/Nc2ccccc2/C1=N\O`, for which the residual activity in [19] worked out at 73%.
As to `Cc1cc(Nc2nc(-c3ccccc3)nc3ccccc23)n[nH]1`, in test [19], the residual activity turned out to be 96%.
Regarding `COc1ccc(Cl)cc1NC(=O)Nc1cc(C)nc2ccccc12`, in [19], the residual activity worked out at 100%.
Regarding `COc1ccc2c(c1)/C(=C/c1cnc[nH]1)C(=O)N2`, the residual activity in test [4] worked out at 42%; in [6] it was 40%; in test [7], 80%; in [8], 27%; in test [15] it was 63%; in test [16], 11%.
